# Compounds with a hit are over-represented: about 0.9% of the library has one in this group of screens.
# TAR Tat displ = HIV-1 TAR-Tat binding disruption. z-score (test concentration not listed). HIV-1 TAR RNA, Tat peptide displacement FRET; stronger effect = higher value. 100,000 compounds, 0.6% hits; active = z-score of 3 or more in at least 2 runs
# CDC25B CDK2 inh = human CDC25B-CDK2/CyclinA binding inhibition; P30305+P24941; HTRF CDC25B-CDK2/CyclinA binding, anti-His/anti-Flag; stronger effect = higher value; z-score (no concentration beside the values); 94,000 compounds, 0.72% hits; AID 1259370; in the data active = z-score above about 3.2
# An asterisk follows results filed as active; . = no result shown.
SMILES,TAR Tat displ,CDC25B CDK2 inh
COCCn1c2c(c(=O)[nH]c1=O)C(c1ccc(SC)cc1)C1=C(N2)c2ccccc2C1=O (centres undefined),-1.5,-2.5
Nc1ccc2nc(CCC(=O)O)[nH]c2c1,1.1,19*
Cn1c(=O)c2c(-c3ccccc3Br)n(-c3cccc4cccnc34)cc2n(C)c1=O,-2.6,16*
CCCN1CCN(c2cc(NCCCOCC)c3c4c(onc24)-c2ccccc2C3=O)CC1,6.3*,1.9
CC1CCN(C(=O)CCc2nc3sc4c(c3c(=O)[nH]2)CCCC4)CC1,0.18,.
CCOc1ccc2nc(NC(=O)Nc3cc(Cl)c(OC)cc3OC)sc2c1,1.3,-2.3
O=C(NCc1ccco1)c1ccc2c(=O)[nH]c3c(C(=O)NCC4CCCO4)sc(=S)n3c2c1 (centres undefined),4.7*,.
COCCn1c(C)cc(C(=O)C(=O)Nc2nnc(-c3cccs3)s2)c1C,2.9,-2.3
COc1cccc2c1Oc1[nH]c(-c3ccc(O)cc3)nc(=S)c1C2,-0.64,0.26
CO/N=C(/C(=O)N[C@@H]1C(=O)N2C(C(=O)O)=C(COC(C)=O)CS[C@H]12)c1csc(N)n1,1.4,.
CCOc1cccc(-c2nc(=S)c3c([nH]2)Oc2c(cccc2OC)C3)c1O,23*,5.3
COc1ccc(/C=C/c2cc(O)cc(O[C@@H]3O[C@H](CO)[C@@H](O)[C@H](O)[C@H]3O)c2)cc1O,0.87,.
Cc1nc2ncnn2c(Nc2cccc3c2CCCC3)c1C,2.8,.
O=C(O)c1cc(=O)c2cccc(O)c2[nH]1,5.3*,.
COc1cccc(-c2nc(=S)c3c([nH]2)Oc2ccc(F)cc2C3)c1,-0.4,0.83
CCc1nnc2sc(COc3ccccc3C)nn12,-0.25,-1.1
CC(=O)Oc1ccc(OC(C)=O)c2c1C(=O)c1ccccc1C2=O,.,17*
CN(C)S(=O)(=O)c1ccc2c(c1)N(CC(=O)NC1CCCCC1)C(=O)C1CCCCN21 (centres undefined),1.8,.
CCN1CCN(Cc2ccc(NC3=NS(=O)(=O)C(c4ccc(F)cc4)=C3C)cc2)CC1,1.2,.
CCOC(=O)N1CCN(C(=O)C2=CCN(S(=O)(=O)c3ccc(Br)cc3)CC2)CC1,0.5,-1.1
CCOC(=O)c1sc(=S)n(-c2ccc(Cl)cc2)c1N,1.5,.
CCOc1c(Br)cc(CNc2ccc3[nH]c(=O)[nH]c3c2)cc1OC,-3.6,8.5*
O=C1COc2ccc(S(=O)(=O)N3CCN(C(=O)C4CC(=O)N(c5ccccc5)C4)CC3)cc2N1 (centres undefined),-0.46,.
COc1ccc(S(=O)(=O)N(C(=O)c2ccco2)c2cc3sc(=O)oc3c3ccccc23)cc1,1.8,16*
Cn1c(=O)[nH]c2nnc(-c3ccc4c(c3)OCO4)nc2c1=O,-0.58,-1.3
SMILES,TAR Tat displ,CDC25B CDK2 inh
O=C(CCCc1c[nH]c2ccccc12)N1CCN(S(=O)(=O)c2ccc(F)cc2)CC1,1.1,.
C=CC(=C)CC(NC)c1ccccc1 (centres undefined),0.37,16*
O=C(/C=C/c1cccnc1)c1ccc[cH-]1.[Fe+2].c1cc[cH-]c1,.,15*
COc1ccc(-c2cc(C3CCN(c4nc(N)c5cc(OC)c(OC)cc5n4)CC3)[nH]n2)cc1OC,.,20*
O=C(Nc1ccccc1)N(Cc1cccs1)c1ccccn1,1.7,0.73
COc1ccccc1-n1cnc2cc(NCc3ccncc3)ccc21,0.48,13*
Cc1nnc(NC(=O)C(=O)c2cc(C)n(-c3ccc(Cl)cc3)c2C)s1,1.2,0.27
Cc1cc(CNC(=O)Nc2ccc(Cl)cc2)c(C)n1-c1ccc(F)cc1,0.13,.
O=C(NCc1ccc2c(c1)OCO2)C(=O)Nc1ccc2nc3n(c(=O)c2c1)CCCCC3,.,-1.1
Cc1cc(/C=C2\SC(=S)NC2=O)oc1C,.,-2.5
CC(C)CNc1cc(N2CCOCC2)c2noc3c2c1C(=O)c1ccccc1-3,-3.7,9.2*
Cc1ccc(-n2cc3c(=O)[nH]cnc3n2)cc1,3.7,0.28
COc1ccc(OC)c(C2CC(=O)N3CN(c4ccc(Br)cc4)CSC3=C2C#N)c1 (centres undefined),-0.7,4.5*
Oc1ccc(-c2nc(-c3ccccc3)c(-c3ccc(O)cc3)[nH]2)cc1,-1.7,-1.4
Cc1c(C(=O)O)sc2ncnc(Nc3ccc4c(c3)OCCO4)c12,25*,.
C[C@H]1CC2C3CCC4=CC(=O)C=C[C@]4(C)[C@@]3(Cl)[C@@H](O)C[C@]2(C)[C@@]1(O)C(=O)CO (some centres undefined),.,-1.5
c1coc(-c2nc3ccccc3nc2-c2ccco2)c1,.,-0.23
O=C(CSc1nc2c(cnn2-c2ccccc2)c(=O)[nH]1)Nc1ccccc1F,1.7,.
COc1cccc(C=Nc2ccccc2SCCC#N)c1O,.,6.9*
CCC(CC)=NOc1ccc([N+](=O)[O-])cc1[N+](=O)[O-],.,-0.67
CC(=O)N1CCOc2ccc(S(=O)(=O)N3CCC(C(=O)NC4CCC(C)CC4)CC3)cc21 (centres undefined),3.6,.
Cc1cc(=O)c2c(O)c3c(O)cc(O)c4c5c(O)cc(O)c6c(O)c7c(=O)cc(C)c8c1c2c(c34)c(c65)c78,7.8*,.
Cc1nc(-c2ccccc2)sc1C(=O)Nc1sc2c(c1C#N)CCC2,17*,8.5

# Screening data (PubChem BioAssay)
